The subject of experiment [1] is PRMT1 (protein arginine N-methyltransferase 1). Description: small molecules binding arginine methyltransferase PRMT1 – biochemical, small-molecule microarray, 635 nm fluorescence, primary screen (AID 1088).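 Also: binding of Prmt1 protein to compounds spotted on small-molecule microarray slides.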 The conditions noted are these: higher = more signal.
Experiment [2] is described as follows: growth effects on S. cerevisiae YJM789 – YJM789 clinical isolate, OD600, 24 h, basal, primary screen (AID 1089).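 Also: growth of clinical yeast isolate S. cerevisiae YJM 789 seeded 1000 cells per well; test concentration not given here.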 The following applies: higher = more signal, called active from +8 up or from −8 down.
Experiment [3] in a line: S. pombe growth modifiers, basal conditions – strain 972, OD600, 24 h, no modulator, primary screen (AID 1090).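 Also: basal condition with compound alone and no growth modifier present; test concentration not given here.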 The following applies: S. pombe 972 growth, higher = more signal, called active from +8 up or from −8 down.
Experiment [4] in a line: budding yeast growth modifiers under rapamycin – strain BY4716, OD600, 96 h, primary screen (AID 1091). Also: test concentration not given here. The conditions noted are these: S. cerevisiae BY4716 + rapamycin, higher = more signal, called active from +8 up or from −8 down.
For experiment [5], the target named is Torsin-1A-interacting protein 2 (Homo sapiens) (UniProt Q8NFQ8). Description: small molecules binding lysate-expressed LULL1 – cell lysate, human LULL1 lysate, 635/667 nm fluorescence, primary screen (AID 1092).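 Also: probe is lysate of COS7 cells overexpressing human LULL1; score merges per-feature 667 nm fluorescence with signal-to-noise.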 The following applies: small-molecule microarray, hLULL1 lysate binding, 635 nm fluorescence; higher = more signal.
A short description of experiment [6]: optical density change of DRC41 E. coli – strain DRC41, OD650, 24 h, E. coli filamentation project, primary screen (AID 1093).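 Also: MC1000 strain lacking acrAB efflux and sulA so SOS filamentation is blocked; test concentration not given here.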 The conditions noted are these: E. coli DRC41 growth, higher = more signal, called active from +8 up or from −8 down.
Experiment [7] in a line: probe aLefty2 binding to arrayed compounds – biochemical, biotinylated probe, 635/667 nm fluorescence, primary screen (AID 1094).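 Also: score merges spot fluorescence near 667 nm with spot signal-to-noise ratio.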 The conditions noted are these: small-molecule microarray, higher = more signal.
Experiment [8] deals with Noggin (protein binding on small-molecule microarray). Kind of experiment: small molecules binding Noggin protein – biochemical, 635/667 nm fluorescence, primary screen (AID 1095).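 Also: score merges 667 nm feature fluorescence with signal to noise over triplicate slides.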 The conditions noted are these: 635 nm fluorescence, higher = more signal.
Experiment [9] concerns the target Neurogenic locus notch homolog protein 3 (Homo sapiens) (UniProt Q9UM47). Kind of experiment: small molecules binding NOTCH3 protein – biochemical, 635/667 nm fluorescence, primary screen (AID 1096). The conditions noted are these: small-molecule microarray, 635 nm fluorescence, higher = more signal.
A short description of experiment [10]: probe aEGFR binding to arrayed compounds – biochemical, biotinylated probe, 635/667 nm fluorescence, primary screen (AID 1097).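 Also: probe is a biotinylated anti-EGFR antibody binding compounds printed on slides; score combines fluorescence near 667 nm and signal to noise of each spot.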 The following applies: small-molecule microarray, higher = more signal.

Activity calls are given as the source filed them.

Sequence of Torsin-1A-interacting protein 2 (Homo sapiens) (Q8NFQ8 whole entry, looked up): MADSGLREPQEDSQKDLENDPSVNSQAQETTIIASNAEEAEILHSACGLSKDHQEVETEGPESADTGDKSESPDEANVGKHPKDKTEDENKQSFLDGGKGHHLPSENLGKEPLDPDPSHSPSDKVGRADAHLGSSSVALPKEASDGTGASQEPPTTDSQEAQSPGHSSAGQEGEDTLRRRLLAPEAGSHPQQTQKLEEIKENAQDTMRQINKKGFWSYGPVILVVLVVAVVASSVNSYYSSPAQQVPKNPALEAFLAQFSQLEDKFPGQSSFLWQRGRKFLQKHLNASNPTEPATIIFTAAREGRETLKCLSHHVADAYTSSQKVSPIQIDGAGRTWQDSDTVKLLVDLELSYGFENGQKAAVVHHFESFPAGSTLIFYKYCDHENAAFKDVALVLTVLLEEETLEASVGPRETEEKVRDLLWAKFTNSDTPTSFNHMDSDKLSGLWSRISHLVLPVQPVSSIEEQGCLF
Sequence of Neurogenic locus notch homolog protein 3 (Homo sapiens) (Q9UM47 whole entry, looked up): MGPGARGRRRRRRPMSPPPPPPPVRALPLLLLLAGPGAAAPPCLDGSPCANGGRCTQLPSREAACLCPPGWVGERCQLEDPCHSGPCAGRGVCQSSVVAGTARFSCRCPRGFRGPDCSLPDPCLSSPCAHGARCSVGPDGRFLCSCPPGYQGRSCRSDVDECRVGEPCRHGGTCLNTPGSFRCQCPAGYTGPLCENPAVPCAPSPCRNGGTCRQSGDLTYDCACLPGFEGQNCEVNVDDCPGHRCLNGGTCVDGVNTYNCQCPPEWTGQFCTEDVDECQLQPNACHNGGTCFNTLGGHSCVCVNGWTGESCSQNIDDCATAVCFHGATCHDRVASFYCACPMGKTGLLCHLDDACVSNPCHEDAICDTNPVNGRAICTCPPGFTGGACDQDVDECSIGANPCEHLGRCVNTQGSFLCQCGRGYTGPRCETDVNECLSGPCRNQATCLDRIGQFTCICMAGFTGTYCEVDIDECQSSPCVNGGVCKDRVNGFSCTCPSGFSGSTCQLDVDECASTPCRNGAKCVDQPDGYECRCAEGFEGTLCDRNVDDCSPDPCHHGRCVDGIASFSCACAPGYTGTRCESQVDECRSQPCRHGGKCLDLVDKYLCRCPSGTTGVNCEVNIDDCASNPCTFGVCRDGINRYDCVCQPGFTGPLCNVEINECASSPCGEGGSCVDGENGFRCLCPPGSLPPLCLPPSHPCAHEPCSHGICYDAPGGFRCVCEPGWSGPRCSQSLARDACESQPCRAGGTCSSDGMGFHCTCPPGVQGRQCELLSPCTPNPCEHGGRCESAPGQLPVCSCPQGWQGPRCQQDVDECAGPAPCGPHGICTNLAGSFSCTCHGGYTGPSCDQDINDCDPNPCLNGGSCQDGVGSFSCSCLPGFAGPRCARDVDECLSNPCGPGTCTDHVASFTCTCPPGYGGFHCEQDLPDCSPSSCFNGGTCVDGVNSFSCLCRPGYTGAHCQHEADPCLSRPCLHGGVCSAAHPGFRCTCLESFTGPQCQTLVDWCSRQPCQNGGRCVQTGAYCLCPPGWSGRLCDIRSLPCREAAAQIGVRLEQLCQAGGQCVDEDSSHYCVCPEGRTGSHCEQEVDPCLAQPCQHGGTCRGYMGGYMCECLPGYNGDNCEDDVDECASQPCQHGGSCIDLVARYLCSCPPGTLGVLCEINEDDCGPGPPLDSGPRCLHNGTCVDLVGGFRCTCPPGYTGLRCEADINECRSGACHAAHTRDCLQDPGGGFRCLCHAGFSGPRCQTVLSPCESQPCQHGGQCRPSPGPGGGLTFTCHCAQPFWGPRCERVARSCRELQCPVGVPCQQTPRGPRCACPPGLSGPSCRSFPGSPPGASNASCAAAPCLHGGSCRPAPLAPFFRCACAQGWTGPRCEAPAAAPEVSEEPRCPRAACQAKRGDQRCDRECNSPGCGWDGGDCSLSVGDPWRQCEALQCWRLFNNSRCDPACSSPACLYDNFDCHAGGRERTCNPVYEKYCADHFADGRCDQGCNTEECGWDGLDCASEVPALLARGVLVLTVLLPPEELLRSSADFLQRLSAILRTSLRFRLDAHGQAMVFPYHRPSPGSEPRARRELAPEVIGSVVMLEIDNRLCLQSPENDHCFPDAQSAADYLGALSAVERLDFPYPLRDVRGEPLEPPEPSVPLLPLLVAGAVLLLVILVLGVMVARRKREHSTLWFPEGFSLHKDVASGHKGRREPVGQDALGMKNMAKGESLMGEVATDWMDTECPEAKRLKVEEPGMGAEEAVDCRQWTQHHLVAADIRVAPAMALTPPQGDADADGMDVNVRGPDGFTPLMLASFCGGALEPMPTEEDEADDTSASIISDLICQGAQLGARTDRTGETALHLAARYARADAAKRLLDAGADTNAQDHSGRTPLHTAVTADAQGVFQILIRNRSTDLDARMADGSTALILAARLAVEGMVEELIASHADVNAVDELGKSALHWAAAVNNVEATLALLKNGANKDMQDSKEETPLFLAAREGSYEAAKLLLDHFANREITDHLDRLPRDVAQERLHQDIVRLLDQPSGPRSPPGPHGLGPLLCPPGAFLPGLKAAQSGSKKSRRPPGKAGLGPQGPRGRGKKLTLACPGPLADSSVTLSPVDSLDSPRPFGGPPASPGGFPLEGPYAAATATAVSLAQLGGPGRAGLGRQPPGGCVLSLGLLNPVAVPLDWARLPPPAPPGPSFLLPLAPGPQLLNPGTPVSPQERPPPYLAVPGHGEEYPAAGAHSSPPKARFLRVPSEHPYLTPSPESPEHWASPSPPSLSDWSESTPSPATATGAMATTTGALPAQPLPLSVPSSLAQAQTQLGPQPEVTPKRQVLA

As for `C=CC[C@@H]1C=C[C@H](ON=C2c3cc(OC)ccc3O[C@H](c3cccc(OC)c3)[C@H]2O)[C@@H](CO)O1`, the composite z-score in experiment [1] is -0.524; in [5], 0.813; in experiment [7] it was -0.233; in [8] it was -0.0543; in experiment [9], 0.0033; in experiment [10] it was -0.133. Moreover, the z-score in experiment [2] was -0.39 (inactive); in experiment [3], -0.851 (inactive); in experiment [4], -1.42 (inactive); in [6], 0.686 (inactive).

In the case of `CN(C)CCCNC(=O)[C@@H]1c2ccccc2C(=O)N(Cc2cc(F)cc(C(F)(F)F)c2)[C@H]1c1ccc(CO)cc1`, the composite z-score is 1.56 in experiment [1]; 2.93 in [5]; -0.166 in experiment [7]; -0.0315 in experiment [8]; -1.2 in [9]; -0.174 in experiment [10]. Further, the z-score is -0.414 (inactive) in [2], -0.627 (inactive) in experiment [3], -0.917 (inactive) in experiment [4] and -0.66 (inactive) in [6].

Take `O=C1[C@H]2[C@H]3[C@H](O)[C@H](O)CC(=NOC[C@@H](O)COCc4ccco4)[C@H]3CC[C@H]2C(=O)N1Cc1ccc2c(c1)OCO2`: the composite z-score was 1.29 in [1]; -0.829 in [5]; -0.29 in experiment [7]; 0.154 in experiment [8]; -0.0875 in experiment [9]; -0.0039 in experiment [10]. Also, the z-score was -0.285 (inactive) in experiment [2], -0.279 (inactive) in [3], -1.09 (inactive) in experiment [4] and 0.617 (inactive) in experiment [6].

With `CC(C)(C)OC(=O)CC[C@]1(C(=O)NCc2ccccc2)N=C(c2ccc(OCCCO)cc2)O[C@H]1c1ccccc1`, the composite z-score in experiment [1] was 1.55; in experiment [5] it was 3.71; in experiment [7] it was -0.0354; in [8], 0.798; in [9], 0.97; in [10] it was -0.123. Also, the z-score in experiment [2] was -0.105 (inactive); in experiment [3], 0.851 (inactive); in experiment [4] it was 1.64 (inactive); in [6] it was 0.0596 (inactive).

Take `COC(=O)[C@H]1COC(c2ccc(OCCCO)cc2)=N1`: the composite z-score in experiment [1] is -0.152; in [5], 3.59; in experiment [7], 0.267; in experiment [8] it was -0.37; in experiment [9] it was -0.607; in [10], -0.0947. Moreover, the z-score in experiment [2] was -0.488 (inactive); in experiment [3] it was -0.888 (inactive); in experiment [4], -0.606 (inactive); in experiment [6], 0.332 (inactive).

Turning to `COc1ccc([Si](C)(C)[C@H]2[C@H](CCO)O[C@@]3(C(=O)N(Cc4cccc(NC(=O)[C@H](C)O)c4)c4ccccc43)[C@@H]2C)cc1`, the composite z-score in [1] was 1.54; in experiment [5], 2.47; in experiment [7], -0.0664; in experiment [8] it was 1.24; in [9] it was 1.09; in experiment [10], -0.013. For the same molecule, the z-score is 1.62 (inactive) in [2], 0.562 (inactive) in experiment [3], 7.56 (inactive) in [4] and 1.24 (inactive) in [6].

With `O=C(NN=C1C[C@@H](O)[C@@H](O)[C@@H]2[C@@H]3C(=O)N(c4cccc(Oc5ccccc5)c4)C(=O)[C@@H]3CC[C@@H]12)OCc1ccccc1`, the composite z-score in experiment [1] is 0.633; in experiment [5], 1.46; in experiment [7], -0.0345; in experiment [8], 0.635; in experiment [9], 0.0096; in experiment [10], -0.124. For the same molecule, the z-score in experiment [2] was 0.909 (inactive); in [3], 0.588 (inactive); in [4], 0.281 (inactive); in [6] it was 0.108 (inactive).

For the molecule `COC(=O)CC=C[C@H](C)[C@@H](OCc1ccccc1Br)C(C)C`, the composite z-score was 0.204 in experiment [1]; -0.117 in experiment [5]; -0.228 in experiment [7]; 0.168 in experiment [8]; -0.0294 in experiment [9]; -0.167 in experiment [10]. Also, the z-score is -0.0851 (inactive) in experiment [2], -0.552 (inactive) in experiment [3], 0.393 (inactive) in experiment [4] and -0.295 (inactive) in experiment [6].

`CCOC(=O)C[C@H]1[C@H](OC(=O)c2cc3ccccc3oc2=O)[C@@H](NC(=O)c2ccc3ccccc3n2)c2cc(OCCCO)ccc2N1C(=O)c1ccccc1`: the composite z-score in experiment [1] is 0.5; in [5], 0.413; in experiment [7] it was -0.0171; in [8], 0.603; in experiment [9], 0.724; in experiment [10], 0.0745. In addition, the z-score in experiment [2] was 0.282 (inactive); in experiment [3] it was -0.738 (inactive); in experiment [4] it was 0.156 (inactive); in [6] it was 0.471 (inactive).

Take `CCOC(=O)C1=CCC(c2cc3ccccc3[nH]2)NC1` (stereo not given): the composite z-score in experiment [1] is 0.37; in experiment [5], 2.45; in experiment [7], 0.389; in experiment [8], -0.465; in [9], 0.335; in experiment [10], -0.0065. Further, the z-score in experiment [2] is -1.36 (inactive); in experiment [3], -2.39 (inactive); in experiment [4], 1.42 (inactive); in [6], -0.0849 (inactive).

For the molecule `C=CCC(OC(C)=O)[C@@H]1[C@@H](N(Cc2cc3ccccc3o2)C(=O)Cc2ccc(F)cc2)c2cc(OCCCO)ccc2N1C(=O)Cc1ccc(OC)cc1` (stereo not given in full), the composite z-score in experiment [1] is -1.46; in experiment [5], -0.362; in [7], -0.198; in experiment [8], -0.0439; in experiment [9] it was -1.37; in experiment [10] it was -0.131. For the same molecule, the z-score is -1.54 (inactive) in experiment [2], -0.644 (inactive) in experiment [3], -0.624 (inactive) in [4] and -0.824 (inactive) in experiment [6].

As for `O=C(CS)NCCCCCNC(=O)[C@@H]1C[C@@H]2C(=O)N[C@@H](Cc3ccccc3)C(=O)N2[C@@H]1c1ccc(O)cc1`, the composite z-score in experiment [1] was 1.47; in experiment [5] it was 3.06; in experiment [7], -0.0687; in experiment [8], -0.306; in [9], 0.373; in [10], -0.104. Further, the z-score is 0.176 (inactive) in experiment [2], -0.321 (inactive) in [3], 0.858 (inactive) in experiment [4] and 1.28 (inactive) in [6].

Take `O=C1c2ccccc2[C@@]2(Cc3ccccc3N(C3CC3)C2=O)[C@H](c2ccc(CO)cc2)N1Cc1ccccc1C(F)(F)F`: the composite z-score in experiment [1] was 0.51; in experiment [5], 1.83; in [7] it was 0.104; in experiment [8], -1.31; in [9], -0.0714; in experiment [10], -0.171. In addition, the z-score in [2] was -0.104 (inactive); in experiment [3] it was -0.995 (inactive); in experiment [4], -1.47 (inactive); in experiment [6], -2.03 (inactive).

For the molecule `CO[C@H]([C@@H](C)[C@H](OC)c1ccccc1)[C@H](C)[C@@H](OC)[C@H](C)C(C)=O`, the composite z-score in [1] is -0.694; in experiment [5], -0.391; in experiment [7], -0.0159; in experiment [8], -0.233; in experiment [9], -0.177; in experiment [10], -0.0996. Further, the z-score in experiment [2] is 0.474 (inactive); in experiment [3], -0.0357 (inactive); in [4] it was -0.175 (inactive); in experiment [6], 0.243 (inactive).

These data come from PubChem BioAssay.
